Consider 88 molecules from PubChem BioAssay AID588689 (Southern Research Specialized Biocontainment Screening …, 2011).

The target in this assay is Genome polyprotein (Dengue virus type 2 (strain 16681-PDK53)) (UniProt P29991). Nature of the assay: Dengue-2 NS5 methyltransferase inhibitors, primary screen, biochemical, confirmation dose response (AID 588689). The conditions noted are these: Dengue-2 NS5 methyltransferase capping enzyme assay, at 25 µM, stronger effect = higher value.
[1] abbreviates: measured here: pilot screen replicate inhibition.

“And” between values parts separate entries of the source, which are not always exact repeats. Identical values can stand only once. Screen size: about 340,000 compounds; about 1,000 (0.29%) were called active. Cut-off read from the data, not from the text of the source: inconclusive = inhibition above about 29% without an active follow-up result; inactive = below that. A selection follows. Measured potencies and affinities stand elsewhere.

Chain of Genome polyprotein (Dengue virus type 2 (strain 16681-PDK53)) (P29991 whole entry, looked up): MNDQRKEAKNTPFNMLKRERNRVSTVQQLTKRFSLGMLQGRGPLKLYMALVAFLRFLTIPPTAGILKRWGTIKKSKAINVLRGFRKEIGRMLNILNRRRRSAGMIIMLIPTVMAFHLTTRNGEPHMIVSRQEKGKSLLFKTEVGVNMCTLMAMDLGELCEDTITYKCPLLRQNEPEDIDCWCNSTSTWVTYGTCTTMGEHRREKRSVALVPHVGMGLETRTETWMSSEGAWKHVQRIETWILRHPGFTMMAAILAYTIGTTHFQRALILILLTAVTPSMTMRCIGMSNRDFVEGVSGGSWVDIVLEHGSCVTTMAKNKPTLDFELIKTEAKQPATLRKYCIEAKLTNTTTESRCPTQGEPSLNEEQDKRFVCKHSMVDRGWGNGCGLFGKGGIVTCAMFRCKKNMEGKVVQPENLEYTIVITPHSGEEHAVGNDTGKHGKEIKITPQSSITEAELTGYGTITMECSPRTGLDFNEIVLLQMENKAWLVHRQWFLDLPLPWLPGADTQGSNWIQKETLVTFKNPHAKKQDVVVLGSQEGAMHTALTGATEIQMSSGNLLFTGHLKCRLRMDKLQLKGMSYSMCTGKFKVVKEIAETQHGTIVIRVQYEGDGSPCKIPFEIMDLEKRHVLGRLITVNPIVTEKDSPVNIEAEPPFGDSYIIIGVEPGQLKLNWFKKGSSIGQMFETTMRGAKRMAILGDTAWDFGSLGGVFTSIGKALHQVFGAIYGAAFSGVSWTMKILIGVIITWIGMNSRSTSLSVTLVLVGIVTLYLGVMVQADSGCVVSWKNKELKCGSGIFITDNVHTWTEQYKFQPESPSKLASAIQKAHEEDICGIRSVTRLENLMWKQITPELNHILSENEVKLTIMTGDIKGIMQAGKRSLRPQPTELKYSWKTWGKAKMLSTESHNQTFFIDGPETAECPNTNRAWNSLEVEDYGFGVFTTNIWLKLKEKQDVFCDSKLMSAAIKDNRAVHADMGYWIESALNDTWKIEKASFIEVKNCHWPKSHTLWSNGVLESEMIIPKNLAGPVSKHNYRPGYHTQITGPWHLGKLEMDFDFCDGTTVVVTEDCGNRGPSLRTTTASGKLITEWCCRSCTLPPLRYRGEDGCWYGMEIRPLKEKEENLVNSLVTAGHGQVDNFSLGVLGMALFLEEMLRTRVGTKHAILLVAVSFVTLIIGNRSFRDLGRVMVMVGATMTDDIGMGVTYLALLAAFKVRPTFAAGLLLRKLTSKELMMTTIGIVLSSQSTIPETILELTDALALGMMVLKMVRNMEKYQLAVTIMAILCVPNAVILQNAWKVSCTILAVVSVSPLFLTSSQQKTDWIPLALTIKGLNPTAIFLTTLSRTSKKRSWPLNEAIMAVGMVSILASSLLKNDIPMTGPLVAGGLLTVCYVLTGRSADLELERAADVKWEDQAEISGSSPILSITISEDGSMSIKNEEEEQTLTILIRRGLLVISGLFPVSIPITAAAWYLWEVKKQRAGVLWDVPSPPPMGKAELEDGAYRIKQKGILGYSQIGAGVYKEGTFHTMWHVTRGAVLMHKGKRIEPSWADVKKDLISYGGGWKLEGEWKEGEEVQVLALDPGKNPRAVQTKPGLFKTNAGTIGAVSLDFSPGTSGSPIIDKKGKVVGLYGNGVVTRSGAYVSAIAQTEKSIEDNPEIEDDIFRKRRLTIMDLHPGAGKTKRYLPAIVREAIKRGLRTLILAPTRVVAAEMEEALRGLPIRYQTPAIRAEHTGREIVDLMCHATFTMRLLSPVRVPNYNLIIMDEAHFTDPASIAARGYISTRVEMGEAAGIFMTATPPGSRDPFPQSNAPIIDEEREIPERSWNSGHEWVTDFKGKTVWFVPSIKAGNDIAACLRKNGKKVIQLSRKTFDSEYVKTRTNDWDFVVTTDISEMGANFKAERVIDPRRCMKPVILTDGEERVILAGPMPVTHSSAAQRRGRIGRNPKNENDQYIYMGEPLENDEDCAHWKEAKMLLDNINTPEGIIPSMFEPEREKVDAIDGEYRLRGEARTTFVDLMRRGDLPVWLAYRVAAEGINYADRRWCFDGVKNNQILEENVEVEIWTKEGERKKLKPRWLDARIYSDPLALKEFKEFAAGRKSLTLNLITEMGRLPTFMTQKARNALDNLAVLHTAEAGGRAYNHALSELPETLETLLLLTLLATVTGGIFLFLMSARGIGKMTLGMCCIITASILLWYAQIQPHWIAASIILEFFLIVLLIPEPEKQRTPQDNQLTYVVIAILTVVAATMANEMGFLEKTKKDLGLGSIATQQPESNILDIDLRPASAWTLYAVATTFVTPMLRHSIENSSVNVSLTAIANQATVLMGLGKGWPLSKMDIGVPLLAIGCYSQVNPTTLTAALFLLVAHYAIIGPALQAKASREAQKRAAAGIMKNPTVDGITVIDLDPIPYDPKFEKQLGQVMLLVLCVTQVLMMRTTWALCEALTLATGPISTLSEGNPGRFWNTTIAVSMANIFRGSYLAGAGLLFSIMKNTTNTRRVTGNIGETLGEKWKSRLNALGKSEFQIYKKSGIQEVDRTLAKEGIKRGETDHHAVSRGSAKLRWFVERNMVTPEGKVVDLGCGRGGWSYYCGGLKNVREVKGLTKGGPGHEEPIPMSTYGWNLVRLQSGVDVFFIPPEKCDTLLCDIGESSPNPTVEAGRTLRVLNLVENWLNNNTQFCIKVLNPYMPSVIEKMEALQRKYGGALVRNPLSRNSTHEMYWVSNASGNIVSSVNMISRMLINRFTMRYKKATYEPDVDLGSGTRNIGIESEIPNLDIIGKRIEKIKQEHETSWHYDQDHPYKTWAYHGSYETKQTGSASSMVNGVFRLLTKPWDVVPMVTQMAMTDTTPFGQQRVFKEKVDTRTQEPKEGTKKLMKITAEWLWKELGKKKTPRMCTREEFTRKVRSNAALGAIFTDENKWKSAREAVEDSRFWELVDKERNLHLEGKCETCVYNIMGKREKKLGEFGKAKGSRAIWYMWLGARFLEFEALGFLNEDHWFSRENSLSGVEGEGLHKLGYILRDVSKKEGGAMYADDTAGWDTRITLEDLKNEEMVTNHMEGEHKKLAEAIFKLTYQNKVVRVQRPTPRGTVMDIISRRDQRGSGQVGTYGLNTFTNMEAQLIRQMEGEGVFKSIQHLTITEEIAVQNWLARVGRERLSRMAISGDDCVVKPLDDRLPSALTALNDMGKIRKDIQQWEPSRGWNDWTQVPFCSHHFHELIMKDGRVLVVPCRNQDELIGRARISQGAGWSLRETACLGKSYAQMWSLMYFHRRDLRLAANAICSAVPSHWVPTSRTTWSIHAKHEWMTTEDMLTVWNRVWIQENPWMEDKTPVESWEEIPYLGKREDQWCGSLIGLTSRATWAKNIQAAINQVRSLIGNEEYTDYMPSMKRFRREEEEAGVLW

In the case of `CN(C)c1ccc(C=c2c3ccccc3n3c2cc(-c2ccccc2)[n+]3C)cc1`, the inhibition was 16.6% (inactive).
As to `C[n+]1c(-c2ccccc2)cc2c(=Cc3ccccc3)c3ccccc3n21`, the inhibition is -8.87% (inactive).
On to `COc1cc(C=c2c3ccccc3n3c2cc(-c2ccccc2)[n+]3C)cc(OC)c1OC`, for which the inhibition was -32.8% (inactive).
On to `CN(C)c1ccc(C=c2c3cc(O)ccc3n3c2cc(-c2ccccc2)[n+]3C)cc1`, for which the inhibition is 27.4% (inactive).
`C=CCn1c(SCC#N)nc2ccccc2c1=O`: the inhibition is 0.54% (inactive).
For `Cc1ccc(NC(=O)C(C)Sc2nnc(C)n2C)cc1` (stereo unspecified), the inhibition was -10.5% (inactive). Also, the inhibition under setting [1] was -8.82%.
`Oc1ccc(N=Nc2ccc3ccccc3c2)cc1`: the inhibition was -0.57% (inactive).
Regarding `Nc1ccc(N=Nc2ccc(O)cc2)c(N)n1`, the inhibition was -2.31% (inactive).
With `COc1ccc(NC(=O)C2CCCN(S(=O)(=O)c3ccc4[nH]c(=O)ccc4c3)C2)cc1OC` (stereo unspecified), the inhibition is -7.99% (inactive).
With `CCN(CC)CCN(Cc1cc2cc3c(cc2[nH]c1=O)OCO3)C(=S)NCCCOC`, the inhibition was -4.77% (inactive).
The same measure, in the same setting: with `Cc1[nH]c2ccccc2c1C1C(c2ccccc2)=NN=C(C(C)C)N1O` (stereo unspecified) the figure was -11.8% (inactive).
Still for that read-out and setting: next, `CCCN(CCC)S(=O)(=O)c1cccc(-c2csc(C)n2)c1`: -5.33% (inactive); `COc1cccc(CN(C)C(=O)C2CSC3(C)CCC(=O)N23)c1OC` (stereo unspecified): -4.42% (inactive).
The same measure, in the same setting: next, `COc1cc(/C=C2/NC(=O)N(Cc3ccccc3F)C2=O)ccc1Oc1ccc([N+](=O)[O-])cn1`: -0.72% (inactive).
As for `COc1cc(/C=C2/NC(=O)N(Cc3ccccc3F)C2=O)cc(OC)c1O`, the inhibition is 1.47% (inactive).
With `COc1ccc(Cl)cc1-c1nc(SCC(=O)N(C)C)n[nH]1`, the inhibition was -2.97% (inactive).
In the case of `Cc1nc2sc(C(c3ccco3)N3CCc4ccccc4C3)c(O)n2n1` (stereo unspecified), the inhibition is -4.07% (inactive).
As to `CCCCNC(=O)c1onc(CSc2ccccc2CC)c1C(=O)O`, the inhibition is 6.29% (inactive).
Take `CCCCNC(=O)c1onc(CSc2ccccc2C)c1C(=O)O`: the inhibition is 7.73% (inactive).
Same read-out and setting: with `Cc1cccc(NC(=O)N(Cc2nc3ccccc3c(=O)[nH]2)C2CCCC2)c1` the figure was -1.56% (inactive); with `CCOc1ccc(Br)cc1S(=O)(=O)Nc1cccc(S(=O)(=O)Nc2ccccc2C(=O)O)c1`, 11.4% (inactive).
In the case of `CN(C)S(=O)(=O)c1cccc(-n2sc3ccccc3c2=O)c1`, the inhibition is -48.9% (inactive).
The same measure, in the same setting: next, `Cc1ccc(S(=O)(=O)Nc2cccc(S(=O)(=O)Nc3ccccc3C(=O)O)c2)c(C)c1`: 17.5% (inactive); `O=C(O)c1cccc(-n2sc3ccccc3c2=O)c1`: -2.4% (inactive).
As for `CN(CCOc1ccccc1)C(=O)c1cc(S(=O)(=O)N2CCOCC2)ccc1Cl`, the inhibition was -7.25% (inactive).
Turning to `NS(=O)(=O)c1ccc(NC(=O)Cc2cccs2)cc1`, the inhibition was 0% (inactive).
Turning to `O=c1[nH]c2cc([N+](=O)[O-])cc(Cl)c2c2ccccc12`, the inhibition is 5.75% (inactive).
Same read-out and setting: with `CNC(=O)CN1C(=O)NC2(CCc3ccccc3C2)C1=O` (stereo unspecified) the figure was 0.74% (inactive).
On the same count and under the same terms, with `COCC(C)n1c(SCC(=O)NC(=O)Cc2ccccc2)nc2ccccc2c1=O` (stereo unspecified) the figure was 1.46% (inactive); with `CSc1nsc(SCC(=O)Nc2ccc(Cl)c(C(=O)O)c2)n1`, 8.31% (inactive).
Turning to `O=C(CSc1n[nH]c(-c2ccncc2)n1)Nc1ccc(Cl)c(C(=O)O)c1`, the inhibition was 0.89% (inactive).
Consider `O=C(Cn1cnc([N+](=O)[O-])n1)N/N=C/c1cc(Cl)ccc1O`, for which the inhibition was -13.5% (inactive).
For `NS(=O)(=O)c1ccc(NS(=O)(=O)c2ccc(NC(=O)C3CC3)cc2)cc1`, the inhibition is 15.1% (inactive).
With `Cc1csc(SCC(=O)Nc2ccc(F)cc2Cl)n1`, the inhibition was -8.4% (inactive).
On to `O=C(Nc1ncccc1Cl)C(Sc1ccccc1)c1ccccc1` (stereo unspecified), for which the inhibition was -1.88% (inactive). Moreover, the inhibition under setting [1] was -5.46%.
Turning to `CNC(=O)Oc1ccc2c(c1)[C@]1(C)CCN(C)[C@@H]1N2C`, the inhibition was -1.49% (inactive) and -0.75% (inactive).
With `CNC(=O)Oc1ccc2c(c1)[C@]1(C)CCN(C)C1N2C` (stereo partly specified), the inhibition is 0% (inactive).
In the case of `O=C(Nc1ccc(Cl)cc1)Nc1ccc2c(c1)N1CCN=C1S2`, the inhibition is -47.1% (inactive).
`COC(=O)c1ccccc1NC(=O)CSc1nccn1C`: the inhibition is 0.56% (inactive).
On to `COc1cc(-c2ccc3sc(-c4ccsc4)c(C#CCO)c3c2)cc(OC)c1OC`, for which the inhibition was 3.31% (inactive).
In the case of `Cc1ccc(C2=C(O)C(=O)C(c3ccc(C)cc3)=C(O)C2=O)cc1`, the inhibition is 2.31% (inactive).
On the same count and under the same terms, with `Cc1ccc(C2=C(O)c3ccccc3C(=O)C2=O)cc1` the figure was 10.5% (inactive); with `COc1ccc([N+](=O)[O-])cc1-c1[nH]c(-c2ccc(C(=O)O)cc2)nc1-c1ccccc1`, -2.87% (inactive); with `CC(=O)Nc1ccc(S(=O)(=O)Nc2c(C)nn(-c3ccccc3)c2C)cc1`, -3.38% (inactive).
`COc1cc(NCc2ccccc2O)c2ncccc2c1`: the inhibition is -1.29% (inactive).
`COc1cc(NC(=O)C2CCCCC2)c2ncccc2c1`: the inhibition is -4.93% (inactive).
Take `CCN(CCCNC(=O)CNC(=O)c1nn(-c2ccc(OC)cc2OC)c(=O)c2ccccc12)c1cccc(C)c1`: the inhibition was -2.2% (inactive).
Turning to `Cc1cccc(-n2ccnc2SCC(=O)Nc2cc(C)on2)c1`, the inhibition is -6.93% (inactive).
On to `COc1ccc2[nH]c3c(c2c1)CCN1C(=O)C(CC(=O)NC(C)(C)C)C[C@H](C(=O)N(C(C)C)C(C)C)[C@@]31C` (stereo partly specified), for which the inhibition was -6.62% (inactive). Further, the inhibition under setting [1] was -4.89%.
Take `Cc1cc(C)nc(SCC(=O)Nc2ccc(S(=O)(=O)Nc3cc(C)on3)cc2)n1`: the inhibition is -0.67% (inactive).
Take `Cc1cc(NS(=O)(=O)c2ccc(NC(=O)CSc3nc4sc(C(=O)O)c(C)c4c(=O)[nH]3)cc2)no1`: the inhibition was 1.64% (inactive).
In the case of `O=C1C(=O)N(C/C=C/c2ccccc2)c2ccccc21`, the inhibition is -12.9% (inactive).
Regarding `CC1(C)CC(=O)C(=Cc2cn(-c3ccccc3)nc2-c2ccc(Cl)cc2)C(=O)C1`, the inhibition was -1.09% (inactive).
As for `N#CCCn1cc(/C=C2\NC(=S)N(c3ccccc3)C2=O)c(-c2ccc(F)cc2)n1`, the inhibition is -8.84% (inactive).
Take `CC1=NNC(=O)/C1=C\c1cn(-c2ccccc2)nc1-c1ccccc1`: the inhibition is 10.9% (inactive).
Take `CC1=NN(c2ccccc2)C(=O)/C1=C\c1cn(CCC#N)nc1-c1ccc(Cl)cc1`: the inhibition is 5.39% (inactive).
Consider `CC1(C)CC(=O)C(=Cc2cn(-c3ccccc3)nc2-c2ccccc2)C(=O)C1`, for which the inhibition is 27.8% (inactive).
On the same count and under the same terms, with `N#CCCn1cc(/C=N/O)c(-c2ccc(F)cc2)n1` the figure was -2.03% (inactive).
The same measure, in the same setting: next, `Cc1ccc(NC(=O)c2cc(-c3cc(Cl)ccc3O)n[nH]2)cc1C`: -6.12% (inactive); `COc1cccc(N2CCN(C(=O)CNC(=O)c3sc4ccccc4c3Cl)CC2)c1`: -1.29% (inactive); `O=C1CN(C(=O)COC(=O)c2ccccc2NCc2ccco2)c2ccccc2N1`: -4.76% (inactive).
Regarding `CCOC(=O)c1c(C)[nH]c(C(=O)OCC(=O)N(CC(C)C)C2CCS(=O)(=O)C2)c1C` (stereo unspecified), the inhibition was 4.1% (inactive).
As for `Cc1c(N(C)C(=O)c2ccccc2F)c(=O)n(-c2ccccc2)n1C`, the inhibition is 2.15% (inactive).
Regarding `COc1cccc(C(NC(=O)c2ccccc2F)NC(=O)c2ccccc2F)c1`, the inhibition was -5.64% (inactive).
Take `CC(=NCCCNC1CCCCC1)C1=C(O)CC(C)(C)CC1=O`: the inhibition was 10.2% (inactive).
For the molecule `O=C(NC1CCCc2ccccc21)C1CCN(c2c3c(nc4ncnn24)CCC3)CC1` (stereo unspecified), the inhibition was -6.95% (inactive).
For `O=C(O)C(Cc1ccccc1)N1C(=O)c2cccc3cccc(c23)C1=O` (stereo unspecified), the inhibition is -2.21% (inactive).
On the same count and under the same terms, with `O=C(O)C(Cc1ccccc1)N1C(=O)CCC1=O` (stereo unspecified) the figure was -3.06% (inactive); with `O=C(O)C(Cc1ccccc1)N1C(=O)c2ccccc2C1=O` (stereo unspecified), -1.57% (inactive).
Turning to `O=C(O)C(Cc1ccc(O)cc1)N1C(=O)c2c(Cl)c(Cl)c(Cl)c(Cl)c2C1=O` (stereo unspecified), the inhibition was 16.9% (inactive).
Turning to `Cc1cccc(C)c1NC(=O)C(c1ccc([N+](=O)[O-])cc1)N1CCCCC1` (stereo unspecified), the inhibition was -3.23% (inactive).
As for `Cc1onc(-c2ccccc2Cl)c1C(=O)Nc1ccc(-c2nnc3n2CCCCC3)cc1`, the inhibition was 9.09% (inactive).
On to `O=C(CNC(=O)c1cccs1)Nc1ccncc1`, for which the inhibition was 1.47% (inactive).
For the molecule `Cc1cc(C(C)(C)C)oc1C(=O)N(CC(=O)NC1CCCC1)c1cccc(C(F)(F)F)c1`, the inhibition is -5.56% (inactive).
On the same count and under the same terms, with `Cc1[nH][nH]c(=O)c1C(c1cc(Br)ccc1O)c1c(C)[nH][nH]c1=O` the figure was 0% (inactive).
For the molecule `CCc1c(C(=O)O)[nH]c2ccc(Br)cc12`, the inhibition is 7.42% (inactive).
On to `CCOC(=O)c1[nH]c2ccccc2c1NC(C)=O`, for which the inhibition is 1.39% (inactive).
`O=C(CC(c1ccccc1)c1cc(Br)ccc1O)N1CCCC1` (stereo unspecified): the inhibition was -0.78% (inactive).
On to `CCOc1ccccc1NC(=O)CSCC(=O)Nc1ccccc1`, for which the inhibition was 0% (inactive).
`CCOC(=O)N1CCN(CC(O)COCC2=CCC3CC2C3(C)C)CC1` (stereo unspecified): the inhibition is 6.09% (inactive).
Take `C[C@@H](C(=O)Nc1ccc2ccccc2c1)[C@H]1C[C@]1(C)[C@H](NC(=O)OCc1ccccc1)c1ccccc1`: the inhibition is 4.76% (inactive).
Regarding `CCOC(=O)N1CCN(S(=O)(=O)N2CCCC(C(=O)NCc3ccccc3Cl)C2)CC1` (stereo unspecified), the inhibition was -6.21% (inactive).
As for `CC(NC(=O)C1CCC1)c1ccc(Cl)cc1` (stereo unspecified), the inhibition was -3.24% (inactive).
In the case of `O=C1C2C3C=CC(C4CC34)C2C(=O)N1/N=C/c1ccc(-c2ccc(Cl)cc2[N+](=O)[O-])o1` (stereo unspecified), the inhibition is 0% (inactive).
Same read-out and setting: next, `Cc1ccc(-c2ccc(/C=N/N3C(=O)C4C5C=CC(C6CC56)C4C3=O)o2)c([N+](=O)[O-])c1` (stereo unspecified): -2.05% (inactive); `COCc1cc(C)nc(N/N=C/c2ccc(-c3ccc(Cl)cc3[N+](=O)[O-])o2)c1C#N`: 0.9% (inactive); `Cc1ccc(-c2ccc(/C=N/N3C(=O)C4C5C=CC(CC5)C4C3=O)o2)c([N+](=O)[O-])c1` (stereo unspecified): 4.83% (inactive).
On to `Cc1nc2ccccn2c1C(=O)N/N=C/c1ccccc1Cl`, for which the inhibition was 0.65% (inactive).
